Results: PubChem BioAssay (EPA / NIEHS)
Calls of active or inactive are those of the source. How the source made its calls: active means hit-call score of the fitted dose curve at least 0.9, where 1 is the maximum; inactive means score below 0.9.

Experiments:
[1] = ATG_GLI_CIS: Attagene CIS-FACTORIAL HepG2 Assay for human Zinc Finger Protein GLI1 (AID 2282945); details: HepG2, Attagene cis-factorial reporter mRNA, GLI element; actives raise or lower the signal
Summary of the method: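 Bidirectional curve fits relative to DMSO, using reporter mRNA levels from RT-PCR plus capillary electrophoresis. Cells were HepG2 transiently carrying cis-regulated reporter constructs, harvested 24 h after dosing.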

[2] = target: Bile acid receptor (Homo sapiens) (UniProt Q96RI1); assay: ATG_IR1_CIS: Attagene CIS-FACTORIAL HepG2 Assay for human Nuclear Receptor Subfamily 1 Group H Member 4 (NR1H4), IR1 submotif (AID 2282946); details: IR1 reporter transcription, actives raise or lower the signal
Summary of the method: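 Cells (human HepG2) carry transiently transfected cis-promoter reporter transcription units. Compounds are incubated 24 h, total RNA is reverse-transcribed and amplified, and labelled fragments are resolved by capillary electrophoresis. Curves use DMSO as baseline.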

[3] = ATG_ISRE_CIS: Attagene CIS-FACTORIAL HepG2 Assay for human Interferon Regulatory Factor 1 (IRF1) binding to an Interferon-Stimulated Response Element (ISRE) (AID 2282948); details: HepG2 ISRE cis-reporter (Attagene), mRNA transcription readout; actives raise or lower the signal
Summary of the method: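 Cell-based cis-reporter assay; HepG2; 24 h exposure; reporter mRNA by RT-PCR plus capillary electrophoresis fluorescence; activity in either direction scored relative to DMSO.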

[4] = ATG_M_32_CIS: Attagene CIS-FACTORIAL HepG2 Assay for M32 Transcription Factor (Internal Marker) (AID 2282949); details: HepG2 Attagene cis-factorial M32 reporter, mRNA; actives raise or lower the signal;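 further: background control marker of the multiplexed CIS panel rather than a real target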
Summary of the method: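 Fluorescent capillary electrophoresis peaks of HpaI-digested, FAM-labelled RT-PCR reporter products give the signal. Source: transiently transfected human liver HepG2 cells, 24 h after chemical dosing; bidirectional fitting against DMSO.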

[5] = ATG_M_06_CIS: Attagene CIS-FACTORIAL HepG2 Assay for M06 Transcription Factor (Internal Marker) (AID 2282950); details: HepG2 Attagene CIS-FACTORIAL M06 internal marker reporter; actives raise or lower the signal
Summary of the method: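 Fluorescence-labelled RT-PCR products from cis-promoter reporter units, cut with HpaI and resolved by capillary electrophoresis, give the signal. Cells are human HepG2, dosed for 24 h. Serves as background control, fitted relative to DMSO.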

[6] = target: Hypoxia-inducible factor 1-alpha (Homo sapiens) (UniProt Q16665); assay: ATG_HIF1a_CIS: Attagene CIS-FACTORIAL HepG2 Assay for human Hypoxia Inducible Factor 1 (HIF1A) (AID 2282951); details: HepG2 Attagene cis-factorial HIF1a reporter transcription; actives raise or lower the signal
Summary of the method: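 In this multiplexed cell assay, HepG2 cells bearing transfected cis reporters are dosed for 24 h and reporter mRNA is read by RT-PCR plus capillary electrophoresis; signal increases and decreases are both scored against DMSO.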

[7] = target: Hepatocyte nuclear factor 6 (Homo sapiens) (UniProt Q9UBC0); assay: ATG_HNF6_CIS: Attagene CIS-FACTORIAL HepG2 Assay for human Hepatocyte Nuclear Factor 6 (HNF6) (AID 2282952); details: HepG2 Attagene cis-factorial HNF6 reporter transcription; actives raise or lower the signal
Summary of the method: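 Multiplexed mRNA reporter assay in transfected HepG2; 24 h dosing; RT-PCR plus capillary electrophoresis fluorescence; DMSO-referenced bidirectional curve fitting.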

[8] = target: Heat shock factor protein 1 (Homo sapiens) (UniProt Q00613); assay: ATG_HSE_CIS: Attagene CIS-FACTORIAL HepG2 Assay for human Heat Shock Transcription Factor 1 (HSE) (AID 2282953); details: HepG2 HSE cis-reporter, Attagene RNA transcription; actives raise or lower the signal
Summary of the method: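 After a 24 h incubation with test chemical, transfected HepG2 cells were harvested for RNA; reporter transcripts were measured by RT-PCR and capillary electrophoresis. Values reflect gain or loss of signal relative to DMSO.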

[9] = ATG_MRE_CIS: Attagene CIS-FACTORIAL HepG2 Assay for human Metal Responsive Element (MRE) (AID 2282954); details: HepG2 MRE cis-reporter transcription, Attagene multiplex; actives raise or lower the signal
Summary of the method: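 Transient MRTU transfection of HepG2 (FuGene 6); 24 h dosing; total RNA → oligo(dT) RT, PCR, 6-FAM primer extension, HpaI cut, CE. Bidirectional fit vs DMSO.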

[10] = target: Paired box protein Pax-6 (Homo sapiens) (UniProt P26367); assay: ATG_Pax6_CIS: Attagene CIS-FACTORIAL HepG2 Assay for human Paired Box 6 (PAX6) (AID 2282956); details: HepG2 CIS-FACTORIAL PAX6 reporter transcription, RNA readout; actives raise or lower the signal
Summary of the method: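 Multiplexed cis-reporter HepG2 system; 24 h treatment; reporter mRNA read by RT-PCR/CE fluorescence; bidirectional fit vs DMSO.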

[11] = ATG_PXRE_CIS: Attagene CIS-FACTORIAL HepG2 Assay for human Pregnane X Receptor Element (PXRE) (AID 2282957); details: HepG2 Attagene CIS-FACTORIAL PXRE reporter, mRNA; actives raise or lower the signal
Summary of the method: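 Cells: HepG2, transiently transfected reporter units under cis promoter control. Exposure: 24 h. Detection: reporter mRNA via RT-PCR/CE fluorescence; bidirectional fitting, DMSO-referenced.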

[12] = ATG_PPRE_CIS: Attagene CIS-FACTORIAL HepG2 Assay for human Peroxisome Proliferator-activated Response Element (PPRE) (AID 2282958); details: HepG2 PPRE cis-element reporter, Attagene transcription factor profiling; actives raise or lower the signal
Summary of the method: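 Multiplexed reporter transcription units under cis-regulatory promoters were transfected into HepG2 cells to capture endogenous factor activity. A 24 h incubation preceded RNA isolation and fluorescent RT-PCR fragment analysis.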

[13] = ATG_Sox_CIS: Attagene CIS-FACTORIAL HepG2 Assay for human SRY-box transcription factor (SOX) (AID 2282960); details: HepG2 Attagene cis-factorial SOX reporter, mRNA; actives raise or lower the signal
Summary of the method: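 After 24 h of chemical treatment, transfected HepG2 reporter cells are lysed for total RNA. Transcript levels come from RT-PCR with labelled primer extension and capillary electrophoresis, analysed bidirectionally versus DMSO.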

[14] = target: Transcription factor Sp1 (Homo sapiens) (UniProt P08047); assay: ATG_Sp1_CIS: Attagene CIS-FACTORIAL HepG2 Assay for human Specificity Protein 1 (Sp1) (AID 2282961); details: HepG2 Sp1 cis-reporter transcription, actives raise or lower the signal
Summary of the method: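 Sp1-driven reporter mRNA, read as capillary electrophoresis fluorescence after RT-PCR, in transiently transfected HepG2 cells dosed for 24 h; signal change in either direction relative to DMSO.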

[15] = ATG_SREBP_CIS: Attagene CIS-FACTORIAL HepG2 Assay for human Sterol Regulatory Element Binding (SREBP) (AID 2282962); details: HepG2 Attagene cis-factorial SREBP reporter, mRNA; actives raise or lower the signal
Summary of the method: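 mRNA induction of transfected cis-promoter reporters in HepG2 cells, 24 h post-dose. Detection: RT-PCR with 6-FAM-labelled products, HpaI digest, capillary electrophoresis. DMSO served as negative control and baseline.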

[16] = target: Signal transducer and activator of transcription 3 (Homo sapiens) (UniProt P40763); assay: ATG_STAT3_CIS: Attagene CIS-FACTORIAL HepG2 Assay for human Signal Transducer and Activator of Transcription 3 (STAT3) (AID 2282963); details: HepG2, Attagene cis-factorial STAT3 reporter transcription; actives raise or lower the signal
Summary of the method: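 Endogenous STAT3-responsive cis-element activity was read in transiently transfected HepG2 cells after 24 h treatment. Reporter transcripts were quantified via RT-PCR and capillary electrophoresis, with DMSO as negative control and bidirectional curve fitting.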

[17] = ATG_TA_CIS: Attagene CIS-FACTORIAL HepG2 Assay for human TA Basal Promoter (AID 2282964); details: HepG2 Attagene CIS-factorial TA basal promoter reporter; actives raise or lower the signal
Summary of the method: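 Multiplexed mRNA reporter assay, HepG2, 24 h. Reporter cDNA amplified, 6-FAM primer-extended, HpaI-cut, CE-sized; DMSO = negative control and baseline.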

[18] = ATG_GRE_CIS: Attagene CIS-FACTORIAL HepG2 Assay for human Glucocorticoid Response Elements (GRE) (AID 2282947); details: HepG2 GRE cis-reporter, Attagene multiplex mRNA; actives raise or lower the signal
Summary of the method: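 Transient MRTU transfection of human HepG2 liver cells; cis-regulated reporters report endogenous factors. 24 h dosing → RNA isolation → RT-PCR → 6-FAM primer extension → HpaI cut → CE fragment analysis. Bidirectional fit, DMSO negative control.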

[19] = ATG_PBREM_CIS: Attagene CIS-FACTORIAL HepG2 Assay for human Phenobarbital-responsive Enhancer Module (PBREM) (AID 2282955); details: HepG2 PBREM cis-reporter, Attagene multiplexed transcription; actives raise or lower the signal
Summary of the method: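 After a 24 h incubation with test chemical, transfected HepG2 cells yield total RNA; reporter-specific RT-PCR products are fluorescently labelled, HpaI-digested and resolved by capillary electrophoresis against ROX size standards.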

[20] = ATG_RORE_CIS: Attagene CIS-FACTORIAL HepG2 Assay for human RAR-related Orphan Receptor Element (RORE) (AID 2282959); details: HepG2 Attagene cis-factorial RORE reporter, mRNA; actives raise or lower the signal
Summary of the method: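 Fluorescence intensity of reporter-specific cDNA fragments, separated by capillary electrophoresis, gives the signal. Source: HepG2 liver cells transiently transfected with cis-element reporters and exposed 24 h; DMSO-normalized bidirectional fit.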

Measured: AC50

Chain of Bile acid receptor (Homo sapiens) (Q96RI1 whole entry, looked up, the tested form may be a part): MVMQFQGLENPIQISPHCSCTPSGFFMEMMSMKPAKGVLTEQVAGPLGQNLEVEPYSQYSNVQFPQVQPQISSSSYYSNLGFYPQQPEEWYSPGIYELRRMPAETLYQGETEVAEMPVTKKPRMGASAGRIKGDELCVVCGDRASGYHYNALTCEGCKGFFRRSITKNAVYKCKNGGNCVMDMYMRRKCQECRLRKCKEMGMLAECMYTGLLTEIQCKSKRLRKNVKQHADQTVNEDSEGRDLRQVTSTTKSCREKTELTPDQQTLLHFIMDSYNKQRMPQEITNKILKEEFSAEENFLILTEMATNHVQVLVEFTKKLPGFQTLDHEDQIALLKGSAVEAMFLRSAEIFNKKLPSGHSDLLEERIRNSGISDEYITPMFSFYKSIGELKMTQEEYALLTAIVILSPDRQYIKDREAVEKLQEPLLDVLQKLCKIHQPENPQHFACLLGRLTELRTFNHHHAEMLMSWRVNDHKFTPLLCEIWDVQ
Chain of Signal transducer and activator of transcription 3 (Homo sapiens) (P40763 whole entry, looked up): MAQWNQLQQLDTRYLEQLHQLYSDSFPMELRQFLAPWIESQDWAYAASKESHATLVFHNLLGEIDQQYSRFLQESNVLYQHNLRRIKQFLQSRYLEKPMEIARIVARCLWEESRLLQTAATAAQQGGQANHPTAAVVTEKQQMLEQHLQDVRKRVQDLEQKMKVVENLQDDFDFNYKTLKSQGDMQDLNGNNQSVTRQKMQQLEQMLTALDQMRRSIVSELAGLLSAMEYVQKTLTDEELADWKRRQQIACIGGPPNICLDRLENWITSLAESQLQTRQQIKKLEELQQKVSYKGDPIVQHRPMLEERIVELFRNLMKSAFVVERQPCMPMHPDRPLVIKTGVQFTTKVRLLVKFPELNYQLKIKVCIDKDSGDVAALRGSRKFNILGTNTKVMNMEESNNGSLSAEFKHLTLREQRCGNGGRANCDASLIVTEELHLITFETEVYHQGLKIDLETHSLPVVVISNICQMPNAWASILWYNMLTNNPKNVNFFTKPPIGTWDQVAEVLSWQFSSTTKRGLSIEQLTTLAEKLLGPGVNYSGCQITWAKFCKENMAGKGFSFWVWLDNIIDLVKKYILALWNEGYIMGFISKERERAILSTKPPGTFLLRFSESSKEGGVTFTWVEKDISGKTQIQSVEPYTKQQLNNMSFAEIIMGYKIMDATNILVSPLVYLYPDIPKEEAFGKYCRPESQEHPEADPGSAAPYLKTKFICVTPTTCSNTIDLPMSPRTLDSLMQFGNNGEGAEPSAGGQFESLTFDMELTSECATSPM
Chain of Paired box protein Pax-6 (Homo sapiens) (P26367 whole entry, looked up): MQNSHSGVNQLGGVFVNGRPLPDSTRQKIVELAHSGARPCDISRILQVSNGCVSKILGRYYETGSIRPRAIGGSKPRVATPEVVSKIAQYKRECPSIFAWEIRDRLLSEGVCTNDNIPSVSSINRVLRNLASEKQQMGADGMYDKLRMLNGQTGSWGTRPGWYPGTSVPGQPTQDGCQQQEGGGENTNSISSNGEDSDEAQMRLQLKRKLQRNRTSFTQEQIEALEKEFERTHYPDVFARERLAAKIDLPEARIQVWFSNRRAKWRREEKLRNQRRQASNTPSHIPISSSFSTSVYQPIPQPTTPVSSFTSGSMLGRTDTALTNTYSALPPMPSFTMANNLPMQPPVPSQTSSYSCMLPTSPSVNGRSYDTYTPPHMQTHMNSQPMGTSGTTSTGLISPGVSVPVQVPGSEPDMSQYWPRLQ
Chain of Hypoxia-inducible factor 1-alpha (Homo sapiens) (Q16665 whole entry, looked up): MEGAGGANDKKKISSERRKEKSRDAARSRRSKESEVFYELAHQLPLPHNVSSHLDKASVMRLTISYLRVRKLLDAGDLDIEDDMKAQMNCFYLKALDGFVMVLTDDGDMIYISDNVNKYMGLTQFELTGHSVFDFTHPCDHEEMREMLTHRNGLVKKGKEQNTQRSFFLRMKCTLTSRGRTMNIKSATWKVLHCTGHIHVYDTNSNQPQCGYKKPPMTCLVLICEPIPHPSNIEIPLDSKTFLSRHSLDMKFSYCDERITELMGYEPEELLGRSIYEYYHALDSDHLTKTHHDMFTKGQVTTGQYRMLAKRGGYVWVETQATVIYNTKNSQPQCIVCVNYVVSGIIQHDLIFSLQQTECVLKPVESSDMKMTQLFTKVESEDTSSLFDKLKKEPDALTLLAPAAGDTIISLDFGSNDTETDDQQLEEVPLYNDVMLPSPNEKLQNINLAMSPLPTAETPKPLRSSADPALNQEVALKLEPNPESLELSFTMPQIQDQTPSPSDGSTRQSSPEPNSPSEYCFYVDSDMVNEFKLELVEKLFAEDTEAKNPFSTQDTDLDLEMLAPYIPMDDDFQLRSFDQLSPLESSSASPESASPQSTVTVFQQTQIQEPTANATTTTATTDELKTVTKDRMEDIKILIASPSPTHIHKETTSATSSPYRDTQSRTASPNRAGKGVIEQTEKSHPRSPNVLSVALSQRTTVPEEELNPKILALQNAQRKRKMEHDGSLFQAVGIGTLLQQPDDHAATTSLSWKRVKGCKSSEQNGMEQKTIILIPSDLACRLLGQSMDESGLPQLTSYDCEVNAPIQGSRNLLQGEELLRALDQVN
Chain of Hepatocyte nuclear factor 6 (Homo sapiens) (Q9UBC0 whole entry, looked up): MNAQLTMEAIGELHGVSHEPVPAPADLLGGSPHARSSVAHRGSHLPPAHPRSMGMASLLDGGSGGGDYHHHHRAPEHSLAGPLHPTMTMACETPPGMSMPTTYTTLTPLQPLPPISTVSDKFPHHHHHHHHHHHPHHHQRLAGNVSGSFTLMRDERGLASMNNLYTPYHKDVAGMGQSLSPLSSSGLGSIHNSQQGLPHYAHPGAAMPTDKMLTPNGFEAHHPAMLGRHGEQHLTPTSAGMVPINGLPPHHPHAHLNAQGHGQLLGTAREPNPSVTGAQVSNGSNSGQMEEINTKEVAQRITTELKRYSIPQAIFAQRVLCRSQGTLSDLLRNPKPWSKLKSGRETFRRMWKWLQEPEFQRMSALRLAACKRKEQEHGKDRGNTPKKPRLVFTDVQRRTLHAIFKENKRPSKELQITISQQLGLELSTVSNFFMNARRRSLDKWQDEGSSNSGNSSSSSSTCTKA
Chain of Heat shock factor protein 1 (Homo sapiens) (Q00613 whole entry, looked up): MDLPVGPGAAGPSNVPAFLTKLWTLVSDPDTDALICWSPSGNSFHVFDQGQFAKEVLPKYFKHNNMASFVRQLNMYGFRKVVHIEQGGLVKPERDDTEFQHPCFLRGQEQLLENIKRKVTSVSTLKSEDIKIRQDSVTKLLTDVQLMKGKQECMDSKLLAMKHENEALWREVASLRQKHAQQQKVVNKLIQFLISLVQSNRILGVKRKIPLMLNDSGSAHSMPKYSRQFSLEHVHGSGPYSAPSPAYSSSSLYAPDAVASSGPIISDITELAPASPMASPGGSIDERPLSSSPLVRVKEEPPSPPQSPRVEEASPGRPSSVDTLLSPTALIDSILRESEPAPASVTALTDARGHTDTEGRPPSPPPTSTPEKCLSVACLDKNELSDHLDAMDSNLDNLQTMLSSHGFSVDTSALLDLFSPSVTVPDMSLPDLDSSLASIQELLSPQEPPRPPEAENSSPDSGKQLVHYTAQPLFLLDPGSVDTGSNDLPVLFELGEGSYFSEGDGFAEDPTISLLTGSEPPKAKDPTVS
Chain of Transcription factor Sp1 (Homo sapiens) (P08047 whole entry, looked up): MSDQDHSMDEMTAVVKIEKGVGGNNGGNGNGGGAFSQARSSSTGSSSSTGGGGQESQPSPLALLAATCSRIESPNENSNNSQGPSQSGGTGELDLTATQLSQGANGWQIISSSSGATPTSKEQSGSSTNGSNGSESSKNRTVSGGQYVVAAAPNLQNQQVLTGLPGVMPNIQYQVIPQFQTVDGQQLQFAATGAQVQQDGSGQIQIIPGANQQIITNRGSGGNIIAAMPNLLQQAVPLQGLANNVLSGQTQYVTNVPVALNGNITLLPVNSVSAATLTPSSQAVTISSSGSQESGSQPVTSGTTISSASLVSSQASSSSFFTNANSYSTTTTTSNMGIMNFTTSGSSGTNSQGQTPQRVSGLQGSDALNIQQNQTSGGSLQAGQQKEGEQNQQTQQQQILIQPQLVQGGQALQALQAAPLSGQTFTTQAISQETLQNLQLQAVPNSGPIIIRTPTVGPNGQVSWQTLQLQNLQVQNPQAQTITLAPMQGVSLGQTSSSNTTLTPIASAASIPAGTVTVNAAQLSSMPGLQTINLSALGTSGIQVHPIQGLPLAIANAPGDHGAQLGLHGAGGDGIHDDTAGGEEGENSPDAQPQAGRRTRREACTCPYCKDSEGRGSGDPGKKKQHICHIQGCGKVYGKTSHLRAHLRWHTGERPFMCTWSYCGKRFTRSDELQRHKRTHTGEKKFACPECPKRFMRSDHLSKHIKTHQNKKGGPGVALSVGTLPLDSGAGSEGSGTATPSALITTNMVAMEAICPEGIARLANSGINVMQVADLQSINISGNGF

CC1=CC[C@@H](C(C)(C)O)CC1
not listed: [18] | [19] | [20]
inactive: all other assays above

CC=CC(=O)C1=C(C)C=CCC1(C)C
active: [11] 55.4 µM
not listed: [13] | [14]
inactive: all other assays above

CCCCCC(=O)O[C@]1(C(C)=O)CC[C@H]2[C@@H]3CCC4=CC(=O)CC[C@]4(C)[C@H]3CC[C@@]21C
active: [1] 57.7 µM | [18] 55.1 µM | [3] 16.3 µM | [6] 33.2 µM | [8] 32 µM | [9] 13 µM | [10] 22.8 µM | [11] 0.239 µM | [13] 59.6 µM | [15] 33.2 µM | [16] 33.2 µM | [17] 60 µM
inactive: [2] | [4] | [5] | [7] | [19] | [12] | [14]

CC1=CCC(C(C)(C)O)CC1 (stereo not given)
not listed: [14] | [18] | [19] | [20]
inactive: all other assays above
